Results filed as inconclusive are left out. A call without a number means that no potency is given here. The source made the active and inactive calls. Calls follow the shape of the dose curve; as a rule, active = well fitted curve in the direction sought with a large enough effect; inconclusive = small, poorly fitted or top-dose-only effect, or another doubt; inactive = no such curve, though single readings can be large; an effect the other way counts as inactive or inconclusive.
Potency is read from the fitted curve at half-maximal effect.

Lysine-specific demethylase 5B (Homo sapiens), sequence (Q9UGL1 whole entry, looked up): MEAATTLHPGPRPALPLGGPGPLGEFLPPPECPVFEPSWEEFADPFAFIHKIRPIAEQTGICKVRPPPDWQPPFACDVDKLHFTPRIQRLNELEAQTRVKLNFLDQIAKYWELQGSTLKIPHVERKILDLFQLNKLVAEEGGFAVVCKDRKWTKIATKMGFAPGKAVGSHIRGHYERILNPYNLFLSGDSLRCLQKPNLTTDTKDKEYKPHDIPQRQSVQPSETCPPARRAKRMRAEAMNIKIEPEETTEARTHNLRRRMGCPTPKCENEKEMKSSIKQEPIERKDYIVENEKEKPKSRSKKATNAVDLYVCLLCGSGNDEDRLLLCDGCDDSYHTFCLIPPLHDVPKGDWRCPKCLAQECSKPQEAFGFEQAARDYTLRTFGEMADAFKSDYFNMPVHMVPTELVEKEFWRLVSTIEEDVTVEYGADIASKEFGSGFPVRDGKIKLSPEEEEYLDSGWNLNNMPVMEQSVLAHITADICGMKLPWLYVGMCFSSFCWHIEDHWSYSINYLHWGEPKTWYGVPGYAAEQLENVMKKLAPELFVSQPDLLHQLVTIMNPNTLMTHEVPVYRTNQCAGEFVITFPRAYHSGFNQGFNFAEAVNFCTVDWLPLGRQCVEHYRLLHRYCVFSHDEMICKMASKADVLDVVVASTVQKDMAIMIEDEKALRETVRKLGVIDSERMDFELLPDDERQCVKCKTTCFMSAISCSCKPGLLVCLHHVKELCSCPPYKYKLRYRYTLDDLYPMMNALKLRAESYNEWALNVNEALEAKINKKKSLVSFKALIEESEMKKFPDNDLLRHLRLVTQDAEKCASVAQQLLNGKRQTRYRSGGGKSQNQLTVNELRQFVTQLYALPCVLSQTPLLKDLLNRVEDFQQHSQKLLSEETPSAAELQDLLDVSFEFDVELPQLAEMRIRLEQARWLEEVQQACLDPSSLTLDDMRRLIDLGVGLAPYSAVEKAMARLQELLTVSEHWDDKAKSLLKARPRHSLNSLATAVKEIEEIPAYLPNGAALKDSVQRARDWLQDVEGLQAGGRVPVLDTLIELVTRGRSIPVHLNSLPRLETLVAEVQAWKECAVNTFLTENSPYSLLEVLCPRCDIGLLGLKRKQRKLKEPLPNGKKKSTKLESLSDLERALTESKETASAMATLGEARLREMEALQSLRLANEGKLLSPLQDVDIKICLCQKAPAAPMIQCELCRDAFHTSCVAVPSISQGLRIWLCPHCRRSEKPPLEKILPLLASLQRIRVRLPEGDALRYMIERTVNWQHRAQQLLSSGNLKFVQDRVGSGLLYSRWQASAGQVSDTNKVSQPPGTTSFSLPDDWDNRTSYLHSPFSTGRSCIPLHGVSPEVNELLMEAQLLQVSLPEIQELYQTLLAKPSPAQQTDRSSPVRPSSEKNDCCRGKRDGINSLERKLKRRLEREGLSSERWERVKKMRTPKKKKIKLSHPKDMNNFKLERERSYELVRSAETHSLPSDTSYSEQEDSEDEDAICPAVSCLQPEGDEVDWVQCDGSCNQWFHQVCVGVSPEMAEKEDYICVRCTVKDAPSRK

One assay relates to Zika virus NS2B-NS3 protease (linked construct). Briefly: 384 well plate NINDS Rhodamine confirmatory qHTS for Zika virus inhibitors (AID 1347164). Also: nearly all actives have a fitted effect of over 65% in size. As to conditions: rhodamine-110 peptide substrate fluorescence; series mostly up to 100 µM. An excerpt: Description: Assay Submitters (PI): Avindra Nath, Ph.D., National Institute of Neurological Disorders and Stroke (NINDS), Bethesda, MD Radhakrishnan Padmanabhan, Ph.D., Georgetown University (GU), Washington D.C. Zika Virus causes congenital defects, including microcephaly and is associated with Guillain-Barre syndrome, eningoencephalitis and myelitis in infected adult. […] Using a target-based approach, we hope to establish a screening paradigm to uncover novel, cell-active NS2B-NS3 protease (Zika Virus) specific inhibitors from NCATS' collection of small molecules using qHTS. […] Four assay panel was created to identify potential Zika Virus inhibitors. Namely, (1) GU unlinked NS2B-NS3 AMC tagged protease qHTS, (2) GU unlinked NS2B-NS3 Rhodamine tagged protease qHTS, (3) NINDS linked NS2B-NS3 AMC tagged protease qHTS, (4) NINDS linked NS2B-NS3 Rhodamine tagged protease qHTS. Active compounds are validated using a secondary assay in 384 well plate format. Early Translation Branch (ETB) National Center for Advancing Translational Sciences (NCATS), Rockville, MD National Institute of Health (NIH), Bethesda, Maryland
384-well NINDS Rhodamine Assay: The protease was diluted to 7.5 nM, 40.9 nM, or 82 nM in assay buffer and dispensed into a 96-well PCR plate (Applied Biosystems); 20 or 22 microL was transferred to a black 384-well assay plate (final protease concentration of 5 nM, 30 nM, or 60 nM, respectively). Compounds (3 microL, 1 microM - 10 mM, DMSO) were diluted and transferred to the assay plate (final concentrations ranged from 100 nM to 1 mM). Compounds were incubated with protease for ~15 minutes. The substrate, Rhodamine 110 (Ac-LKRR-Rd; Genscript), was dissolved in DMSO to a concentration of 6 mM and further diluted into assay buffer to a working concentration of 180 microM, then dispensed into a 384-well preparation plate (Eppendorf). […] After 25 minutes, the fluorescence intensity (excitation: 485 nm, emission: 538 nm) was measured and normalized to no-enzyme and no-inhibitor controls. […]
As to `C[C@@]1(C(=O)O)CC[C@]2(C)CC[C@]3(C)C4=CC(=O)c5cc(O)c(O)cc5[C@]4(C)CC[C@@]3(C)[C@@H]2C1`, the Potency was 1.12 µM (active).

In the case of `CC(=O)c1c(O)c(C)c(O)c(Cc2c(O)c3c(c(C(=O)/C=C/c4ccccc4)c2O)OC(C)(C)C=C3)c1O`, the Potency was 31.6 µM (active).

With `CCCCCOc1cc2c(cc1-c1cc(/C=C/C(=O)O)ccc1O)C(C)(C)CCC2(C)C`, the Potency entry is “inactive”.

In the next assay the target is Lysine-specific demethylase 5B (Homo sapiens) (UniProt Q9UGL1). Description: Optimization screen for KDM5B Histone Demethylases FDH coupled qHTS against the LOPAC library (AID 1347166). As to conditions: KDM5B demethylation, FDH-coupled NADH fluorescence (FDH is formaldehyde dehydrogenase); series mostly up to 57.5 µM. In outline:
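KDM5BDeltaAP (200nM final) in 50mM HEPES pH 7.5, 0.01% Tween-20 was preincubated with compound for 10 min at room temperature. A substrate mix of 12.5uM H3K4Me3, 25uM a-ketoglutarate, ascorbate, Fe2+, NAD+ and formaldehyde dehydrogenase was then added. NADH fluorescence (340/450 nm) was read initially and after 30 min.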
In the case of `CN(C(=O)Cc1ccc(Cl)c(Cl)c1)C(CN1CCCC1)c1cccc(OCC(=O)O)c1` (stereo not given), the Potency result is “inactive”.

`C[N+](C)(C)CC#CCN1CCCC1=O`: the Potency entry was “inactive”.

Regarding `CC12NC(Cc3ccccc31)c1ccccc12` (stereo not given), the Potency result was “inactive”.

`Oc1ccc2c3c1O[C@H]1c4oc5ccccc5c4C[C@@]4(O)C(C2)N(CC2CC2)CCC314` (stereo not given in full): the Potency result was “inactive”.

Turning to `C[N+](C)(C)CC#CCOC(=O)Nc1cccc(Cl)c1`, the Potency result is “inactive”.

Turning to `N[C@@]1(C(=O)O)CC[C@@H](C(=O)O)C1`, the Potency entry was “inactive”.

With `C[C@H](N)Cc1cccc(C(F)(F)F)c1`, the Potency result was “inactive”.

Regarding `Nc1ccc(CCN2CCN(c3cccc(C(F)(F)F)c3)CC2)cc1`, the Potency entry was “inactive”.

For the compound `CC(Cc1ccc(OCC(=O)O)cc1)NCC(O)c1cccc(Cl)c1` (stereo not given), the Potency entry is “inactive”.

As to `C[N+]1(C)CCOC(O)(c2ccc(-c3ccc(C4(O)C[N+](C)(C)CCO4)cc3)cc2)C1` (stereo not given), the Potency entry was “inactive”.

For `CN1CC[C@@]2(C)c3cc(O)ccc3N(C)C12` (stereo not given in full), the Potency was 2.51 µM (active).

For `COc1ccc(OC)c(C(O)C(C)N)c1` (stereo not given), the Potency entry was “inactive”.

Regarding `O=C1C=CC(=O)C=C1`, the Potency result is “inactive”.

`C=CCN(C1=NCCN1)c1c(Cl)cccc1Cl`: the Potency entry is “inactive”.

Regarding `CN1CCc2cccc(Cl)c2CC1`, the Potency entry was “inactive”.

As to `COc1ccc(CNC(=O)/C=C/c2ccc3[nH]cc(CCN(C)C)c3c2)cc1`, the Potency result was “inactive”.

Take `CC1(C(=O)O)C2CCC(O2)C1(C)C(=O)O` (stereo not given): the Potency entry was “inactive”.

With `CCCN(CCC)C1Cc2cc(OC)c(OC)cc2C1`, the Potency entry was “inactive”.

Turning to `NC(N)=NOCC[C@H](N)C(=O)O`, the Potency result was “inactive”.

For `CCCN(CCC)C1CCc2cccc(O)c2C1` (stereo not given), the Potency entry is “inactive”.

Take `NCC(CP(=O)(O)O)c1ccc(Cl)cc1` (stereo not given): the Potency entry was “inactive”.

With `N[C@@H](CCl)C(=O)O`, the Potency entry is “inactive”.

Turning to `CN1CCC(c2c[nH]c3ccc(O)cc23)CC1`, the Potency result was “inactive”.

As to `OCc1cnc[nH]1`, the Potency result was “inactive”.

With `c1ccc2c(c1)[I+]c1ccccc1-2`, the Potency entry is “inactive”.

Take `CCN1C[C@@]2(COC)C3[C@@H](OC)C4[C@@H]1C3([C@@H]1C[C@]3(O)[C@H](OC(=O)c5ccccc5)[C@@H]1[C@]4(OC(C)=O)[C@@H](O)[C@@H]3OC)[C@H](OC)C[C@H]2O`: the Potency result is “inactive”.

In the case of `CC(C)(C)c1cc(C=C(C#N)C#N)cc(C(C)(C)C)c1O`, the Potency entry was “inactive”.

On to `N#CCCN`, for which the Potency result was “inactive”.

On to `CCn1cnc2c(Nc3cccc(Cl)c3)nc(N[C@@H]3CCCC[C@@H]3N)nc21`, for which the Potency result was “inactive”.

On to `C[N+]1(C)CCc2cc3c(cc2[C@H]1[C@@H]1OC(=O)c2c1ccc1c2OCO1)OCO3`, for which the Potency entry was “inactive”.

For the compound `CO[C@H]1CC=C2CCN3CCC4=C(CC(=O)OC4)[C@]23C1`, the Potency result was “inactive”.

In the case of `Cc1cc([C@@H]2CCCN2C)on1`, the Potency entry is “inactive”.
